Compound activity deposited in PubChem by The Scripps Research Institute Molecular Screening Center.
hcDAF12 agonist: activates DAF-12 receptor from parasite H. contortus. hit rate 1.4% among 370,000. HEK293 hcDAF-12 lit1-tk-luc reporter, luminescence; 0% DMSO, 100% Δ7-dafachronic acid. activation, % at 6.8 µM;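 active means activation above the mean of all tested compounds plus 3 SD, cut at about 5.5% in these data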
hgDAF-12 ag: hgDAF-12 agonism, primary luciferase screen; HEK293 GAL4-hgDAF12 UAS-luciferase reporter, agonist luminescence; normalized to butyrate control; activation, % at 6.8 µM; hit rate 1.8% among 370,000;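 active means activation above a cutoff set at the mean of all screened compounds plus 3 SD, cut at about 10% in these data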
ssDAF-12 act: S. stercoralis DAF-12 activation, primary screen. HEK293 ssDAF-12/GRIP1 lit1-tk-luc reporter, luminescence; % of 3 µM dafachronic acid response. hit rate 1% among 370,000. activation, % at 6.8 µM;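 active means activation above the mean over all tested compounds plus 3 SD, cut at about 0.9% in these data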
DAX1 inh-1: inhibitors of DAX1 repression of SF-1 activated StAR promoter; HEK293T StAR-luciferase reporter, SF-1/DAX-1 repression relief; inhibition, % at 6.8 µM; hit rate 1.1% among 370,000;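 active means inhibition above the mean over all tested compounds plus 3 SD, cut at about 3.6% in these data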;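 further: higher inhibition means more luminescence from relief of DAX-1 repression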
DAX1 inh-2: NR0B1 (DAX1) inhibition | P51843 | HEK293 Gal4-DAX1 luciferase reporter, luminescence | inhibition, % at 6.75 µM | hit rate 0.99% among 340,000 | AID 504766;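 active means inhibition above the mean over all tested compounds plus 3 SD, cut at about 4.2% in these data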;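 further: inhibition shows as a rise in luminescence from relieved DAX1 repression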
DAX1 inh confirm: NR0B1 (human) inhibition, confirmation; hit rate 87% among 2,400; shares compounds with DAX1 inh-1; AID 652134; inhibition, % at 6.8 µM; HEK293T StAR-promoter luciferase reporter, SF-1/DAX-1 repression;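 active means inhibition above the average of every tested compound plus 3 SD, cut at about 3.8% in these data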;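 further: active compounds raise luminescence by relieving repression of the StAR reporter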
Target sequence (P51843 whole entry, looked up): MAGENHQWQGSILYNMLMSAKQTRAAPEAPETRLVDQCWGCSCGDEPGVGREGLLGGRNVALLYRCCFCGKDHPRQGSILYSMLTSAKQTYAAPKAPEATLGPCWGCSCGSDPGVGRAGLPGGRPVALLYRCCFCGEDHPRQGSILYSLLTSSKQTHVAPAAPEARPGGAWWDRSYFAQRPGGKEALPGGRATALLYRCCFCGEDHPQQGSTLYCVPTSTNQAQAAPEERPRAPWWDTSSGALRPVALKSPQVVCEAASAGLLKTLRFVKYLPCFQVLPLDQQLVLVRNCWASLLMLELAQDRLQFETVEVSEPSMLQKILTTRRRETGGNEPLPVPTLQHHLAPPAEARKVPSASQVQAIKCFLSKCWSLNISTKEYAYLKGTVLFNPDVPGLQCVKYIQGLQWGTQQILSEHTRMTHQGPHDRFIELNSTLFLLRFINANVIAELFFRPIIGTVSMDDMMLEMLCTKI
SF1 mutant ctr: nonselective inhibitor or artifact in SF-1 mutant DAX1 counter-screen | shares compounds with DAX1 inh-1 | HEK293 StAR-luciferase, SF-1 AF2 mutant, luminescence | inhibition, % at 6.8 µM | hit rate 78% among 2,400 | AID 652136;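 active means inhibition above the mean of all tested compounds plus 3 SD, cut at about 3% in these data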
Of the large screens only hits and unclear results are named; the others gave an inactive call (follow-up assays come after a bar, where shown). In the library only some 4.1% were active in any assay of this set; here they are far more common.

CC1CCC(NC(=O)c2cc(Cl)nc3ccccc23)CC1 (stereo unspecified)	DAX1 inh-1 4.6 | DAX1 inh confirm 6.0 | SF1 mutant ctr 4.3
Cc1nn(-c2ccccc2)c(Cl)c1/C=N/NC(=O)c1ccnn1C	DAX1 inh-1 7.2 | DAX1 inh confirm 9.4 | SF1 mutant ctr 6.4
COC(=O)[C@]12C[C@H](CC(=O)NCCc3ccccc3OC)C(=O)N(Cc3ccco3)C1=C[C@H](C(C)(C)C)O[C@@H]2C	none (no result: DAX1 inh-2)
Cc1cnc(NC(=O)CCCNC(=O)c2ccc(Cl)cc2)s1	DAX1 inh-1 5.5 | DAX1 inh confirm inactive | SF1 mutant ctr 3.2
CC(C)(C)NC(=O)C(c1ccc(-c2ccccc2)cc1)n1c(=O)c(-c2cc3ccccc3[nH]2)nc2ccccc21 (stereo unspecified)	ssDAF-12 act 1.4, DAX1 inh-1 4.9 (no result: DAX1 inh-2) | DAX1 inh confirm 4.4 | SF1 mutant ctr 4.6
O=c1c2cc(Cl)ccc2[nH]c(=S)n1Cc1ccco1	none
O=C(c1ccccc1)N1CCN(S(=O)(=O)c2ccc(Cl)c(C(F)(F)F)c2)CC1	none
O=C(N/N=C/c1ccc(OC(=O)c2cccs2)cc1)c1ccccn1	DAX1 inh-1 6.9 | DAX1 inh confirm 8.1 | SF1 mutant ctr 4.7
N#Cc1ccccc1S(=O)(=O)N1CCC(C(=O)NCc2ccccc2CN2CCCC2)CC1	DAX1 inh-1 5.4 | DAX1 inh confirm inactive | SF1 mutant ctr inactive
O=C(O)c1ccc(-c2nc(-c3cccc(C(F)(F)F)c3)cs2)cc1	none
O=C(NCCc1ccc(F)cc1)c1ccc2c(=O)n3c(nc2c1)CCC3	DAX1 inh-1 6.3 | DAX1 inh confirm inactive | SF1 mutant ctr 3.4
Cc1ccc(C2=CCN(C)C(=O)N2c2ccc([N+](=O)[O-])cc2)cc1	none (no result: DAX1 inh-2)
COc1cccc(NC=C2C(=O)OC(C)(C)OC2=O)c1	none
O=C(NC(=S)Nc1ccccc1[N+](=O)[O-])c1ccccc1Cl	none
O=[N+]([O-])c1ccc(F)cc1OCc1nc(-c2cccs2)no1	hcDAF12 agonist 6.1, hgDAF-12 ag 12, ssDAF-12 act 1.1, DAX1 inh-1 6.9 | DAX1 inh confirm 8.7 | SF1 mutant ctr 4.8
COc1ccc(NC(=O)c2ccco2)cc1NC(=O)COc1ccccc1	none
COC(=O)c1cccc(Nc2cc(C)n(-c3cccc(C(=O)OC)c3)c(=O)c2)c1	none (no result: DAX1 inh-2)
O=C(Nc1nc2ccc([N+](=O)[O-])cc2s1)c1c(F)cccc1F	none
CNc1nnc(SCC(=O)c2cc(C)n(C3CC3)c2C)s1	DAX1 inh-1 5.0 | DAX1 inh confirm 6.7 | SF1 mutant ctr inactive
Cc1ccc(Nc2c(-c3ccco3)nc3ccccn23)cc1	none
CC1CN(S(=O)(=O)c2cc(C(=O)N(C)Cc3cccs3)ccc2Cl)CC(C)O1 (stereo unspecified)	none
CC(C)(C)C(=O)OC12CCCN(C1)/C(=C/c1ccncc1)C2 (stereo unspecified)	none (no result: DAX1 inh-2)
c1nc(NCC2CCCO2)c2cc(-c3ccc4c(c3)OCO4)ccc2n1 (stereo unspecified)	none (no result: DAX1 inh-1, DAX1 inh-2)
COc1ccc(/C=N/Nc2ccc(C(=O)O)cc2)cc1OC	hcDAF12 agonist 6.1, hgDAF-12 ag 11.1, DAX1 inh-1 5.3 | DAX1 inh confirm 16.6 | SF1 mutant ctr 5.8
CN1CCN(c2ccc(-c3cccc(NC(=O)COc4ccccc4)c3)nn2)CC1	hgDAF-12 ag 13.0, DAX1 inh-1 10.2 | DAX1 inh confirm 7.2 | SF1 mutant ctr inactive
O=C(NCCc1cccc(Cl)c1)c1cccs1	hgDAF-12 ag 11, DAX1 inh-1 4.5 | DAX1 inh confirm 6.6 | SF1 mutant ctr 3.8
CN1CC=C(c2ccccc2)N(c2ccc(Cl)cc2)C1=O	none (no result: DAX1 inh-2)
Cc1ccccc1CN1CCCCC(NC(=O)C(C)(C)C)C1=O (stereo unspecified)	none (no result: DAX1 inh-2)
Cc1cccc(NC(=O)CNC(=O)[C@H](CCc2ccccc2)NC(=O)[C@H]2O[C@@H](n3cnc4c(N)ncnc43)[C@H](O)[C@@H]2O)c1C	none (no result: DAX1 inh-2)
COc1cccc(NC(=O)c2sc3nc4n(c(=O)c3c2C)CCC4)c1	DAX1 inh-1 4.7 | DAX1 inh confirm 5.0 | SF1 mutant ctr 5.9
CCCCCCC12C(=Cc3cc(C)ccc31)c1ccccc1C(CC(=O)NCc1ccccc1)N2C(=O)OC (stereo unspecified)	none (no result: DAX1 inh-2)
C=C[C@@]1(C)CC(=O)[C@]2(O)[C@@]3(C)[C@@H](O)CCC(C)(C)[C@@H]3[C@H](O)[C@H](OC(C)=O)[C@@]2(C)O1	DAX1 inh-1 9.6 | DAX1 inh confirm 22 | SF1 mutant ctr inactive
Cn1nccc1C(=O)Nc1ccc2c(c1)OCO2	DAX1 inh-1 4.7 | DAX1 inh confirm 5.8 | SF1 mutant ctr 3.9
O=c1cc(N2CCN(c3cccc(Cl)c3Cl)CC2)[nH]c(=O)n1C1CCCCC1	none (no result: DAX1 inh-1, DAX1 inh-2)
Cn1c(NC(=O)c2ccccc2)nc(Cc2ccccc2)c1-c1ccccc1	none (no result: DAX1 inh-2)
O=C(c1cccc(C(F)(F)F)c1)N1CCOC12CCN(c1ncc(C(F)(F)F)cc1Cl)CC2	none
CCc1ccc(-c2cn3nc(C)c(C)nc3n2)cc1	none
CCc1ccc(N2C(=O)CC(N3CCN(c4ccccn4)CC3)C2=O)cc1 (stereo unspecified)	none
CC(O)c1nc2cc([N+](=O)[O-])ccc2n1Cc1ccccc1 (stereo unspecified)	none
COc1ccccc1-c1nnc2n1N=C(c1ccc3c(c1)OCO3)CS2	DAX1 inh-1 4.7 (no result: DAX1 inh-2) | DAX1 inh confirm 10.9 | SF1 mutant ctr inactive
CC(=O)Nc1ccc(NC(=O)CSc2nc3[nH]ncc3c(=O)n2-c2ccccc2)cc1	none
Cc1ccc(Nc2n[nH]c(=S)s2)cc1F	DAX1 inh-1 5.4 | DAX1 inh confirm 4.3 | SF1 mutant ctr 2.9
Cc1cc(C(=O)NC2CCCCCC2)c2ccccc2n1	none
Cc1cc(NC(=O)c2cccc(COc3ccc(Br)cc3)c2)no1	hgDAF-12 ag 12, DAX1 inh-1 4.5 | DAX1 inh confirm 4.0 | SF1 mutant ctr 4.6
Cc1ccnc(NC(=O)c2ccccc2[N+](=O)[O-])c1	none
Cc1cccc(NC(=O)c2ccc3c(=O)n4c(nc3c2)CCCCC4)n1	DAX1 inh-1 7.0 | DAX1 inh confirm 6.2 | SF1 mutant ctr inactive
COc1ccccc1CCNC(=O)COc1cccc2c1OC(C)(C)C2	DAX1 inh-1 4.6 | DAX1 inh confirm inactive | SF1 mutant ctr inactive
CC[C@@H](C)[C@H](C(CC(=O)N1CCCC1[C@@H](OC)[C@H](C)C(=O)N[C@H](Cc1ccccc1)c1nccs1)OC)N(C)C(=O)[C@H](NC(=O)[C@@H](C(C)C)N(C)C)C(C)C (stereo partly specified)	DAX1 inh-1 7.7 | DAX1 inh confirm 29.8 | SF1 mutant ctr inactive
COc1ccccc1Oc1ncnc2c1cnn2-c1ccccc1	hgDAF-12 ag 12, DAX1 inh-1 4.7 | DAX1 inh confirm inactive | SF1 mutant ctr 3.6
Cc1ccc(-c2cc(C(=O)N3CCOCC3)c3ccccc3n2)cc1	none
COc1cc(C(=O)c2cc3c(cc2C)OCO3)cc(OC)c1OC	DAX1 inh-1 6.5 (no result: DAX1 inh-2) | DAX1 inh confirm 12.8 | SF1 mutant ctr inactive
